# Compound activity (PubChem BioAssay)
# GDH-TPI counter-1 = counter-screen for M. tuberculosis FBA inhibitors: GDH-TPI coupled enzymes; AID 588335; 360,000 tested, 1.2% active; inhibition, % at 4.8 µM; GDH-TPI coupled enzyme counterscreen, NADH absorbance; in the data active = inhibition above about 30%;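 note: 0% = DMSO wells and 100% = wells lacking the enzyme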
# CCHF vOTU inh = CCHFV vOTU protease inhibition. Pep-AMC fluorescence. inhibition, % at 11.5 µM. 370,000 tested, 0.55% active; in the data active = inhibition above about 30%; note: 0% = vehicle wells with enzyme and 100% = no enzyme wells
# FBA Mtb inh = inhibitors of M. tuberculosis fructose-bisphosphate aldolase; P9WQA3; purified M. tuberculosis FBA, fluorescence read-out; inhibition, % at 1 µM; 360,000 tested, 2.3% active; AID 588726;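 note: 0% = vehicle and 100% = reference inhibitor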
# Target sequence (P9WQA3 whole entry, looked up): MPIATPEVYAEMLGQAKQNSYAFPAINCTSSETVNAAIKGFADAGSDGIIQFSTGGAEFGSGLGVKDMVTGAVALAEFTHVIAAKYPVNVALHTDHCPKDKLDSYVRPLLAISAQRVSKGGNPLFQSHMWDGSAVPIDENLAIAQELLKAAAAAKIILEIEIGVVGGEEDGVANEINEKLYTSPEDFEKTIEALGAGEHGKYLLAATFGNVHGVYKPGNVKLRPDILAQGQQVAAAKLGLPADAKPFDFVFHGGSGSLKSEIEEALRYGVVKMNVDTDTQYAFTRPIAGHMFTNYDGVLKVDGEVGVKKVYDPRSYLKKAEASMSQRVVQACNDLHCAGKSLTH
# Mtb betalactam = beta-lactam sensitization of Mtb H37Rv; AID 434955; M. tuberculosis H37Rv growth with meropenem, percent inhibition; inhibition, % at 25 µM; 330,000 tested, 0.27% active; call rule not given here;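 note: growth measured after seven days incubation then overnight dye step; 0% = bacteria only wells and 100% = bacteria with antibiotic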
# MazEF act = activators of E. coli MazEF toxin-antitoxin RNase; AID 504720; P0AE70; FAM/BHQ RNA-DNA oligo cleavage fluorescence, 5 h; activation, % at 20 µM; 350,000 tested, 0.32% active; in the data active = activation above about 50%
# Target sequence (P0AE70 whole entry, looked up): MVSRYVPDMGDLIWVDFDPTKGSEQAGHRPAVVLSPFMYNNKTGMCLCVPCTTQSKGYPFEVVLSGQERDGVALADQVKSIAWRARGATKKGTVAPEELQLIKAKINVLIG
# Mtb FBA confirm = Mtb FBA inhibition, confirmed; inhibition, % at 1 µM; 5,600 tested, 78% active; purified M. tuberculosis FBA, fluorescence read-out; shares compounds with FBA Mtb inh;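 note: 0% = vehicle wells and 100% = reference inhibitor wells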
# GDH-TPI counter-2 = counter-screen for M. tuberculosis FBA inhibitors: GDH-TPI coupled enzyme inhibition; shares compounds with FBA Mtb inh; GDH-TPI coupled enzyme counterscreen, fluorescence; inhibition, % at 1 µM; 5,600 tested, 81% active; AID 652141; in the data active = inhibition above about 10%
# GDH-TPI dose = GDH-TPI dose response counter-screen for Mtb FBA. shares compounds with FBA Mtb inh. GDH-TPI coupled enzyme assay, fluorescence, artifact counterscreen. IC50, µM. 170 tested, 79% active. AID 652145; call rule not given here
# The depositor's hits bear a star; . = no result given; + = active, no number. Most compounds without a hit are left out; they make up all but 4% or so of the library. Cut-off read from the data, not from the text of the source, unless noted: active = inhibition above about 27%; inactive = the rest.
SMILES,GDH-TPI counter-1,CCHF vOTU inh,FBA Mtb inh,Mtb betalactam,MazEF act,Mtb FBA confirm,GDH-TPI counter-2,others
O=C1[C@@H](CCc2ccccc2)[C@@H]2c3ccccc3C=NN2[C@@H]2c3ccccc3C=NN12,.,6,.,.,.,.,.,
N=c1c(C(=O)NC2CCCCC2)cc2c(=O)n3ccccc3nc2n1Cc1ccc(F)cc1,4,-33,40*,97,-29,70*,51*,
CC(=O)N1CCc2c1cccc2S(=O)(=O)NC(CC(C)C)C(=O)Nc1ccc(Cl)c(Cl)c1 (stereo not given),.,-2,.,.,.,.,.,
CCOC(=O)c1cn2cccnc2n1,11,-38,104*,-7,2,151*,134*,
COc1ccc(CCNc2ncnc3c2[nH]c2cc(OC)c(OC)cc23)cc1OC,23,-13,68*,5,18,112*,101*,
CCOC(=O)N1CCc2c(sc(N)c2C#N)C1,.,-6,.,-7,-16,.,.,
COCCCNC(=O)CCc1c(C)nc2c(c(C)nn2-c2ccccc2)c1C,4,-19,41*,0,-5,52*,44*,
N#Cc1c(-c2ccncc2)c2c([nH]c1=O)-c1ccccc1OC2,.,-98,.,0,.,.,.,
Cc1ccc(S(=O)(=O)c2c(N)n(NC(=O)c3ccco3)c3nc4ccccc4nc23)cc1,19,-96,35*,5,-7,-3,0,
O=C1CCC(C(=O)OCc2cc(=O)oc3ccc4ccccc4c23)=NN1,22,-54,31*,2,-1,91*,62*,
Nc1c(C(=O)NCC2CCCO2)c2nc3ccccc3nc2n1Cc1ccco1 (stereo not given),2,-161,86*,18,-39,-3,-7,
O=c1cc(C(F)(F)F)c2sc(N3CCCCC3)nc2[nH]1,20,-99,86*,.,1,162*,125*,
N#CCC(=O)N/N=C/c1ccc(OCC(=O)Nc2ccc(F)cc2)cc1,7,3,1,3,-3,.,.,
CCCCOc1ccc(C(=O)N2CCN(c3ccc(N4CCOCC4)nn3)CC2)cc1,5,-44,30*,-5,0,7,-6,
Cc1ccc2nc(-c3ccco3)c(Cc3ccccc3C(F)(F)F)n2c1,.,10,.,.,.,.,.,
COC(=O)[C@@]12C[C@@H](CC(=O)N3CCN(C(=O)c4ccco4)CC3)C(=O)N(CCc3ccc(OC)c(OC)c3)C1=CCC(C)(C)C2,.,1,.,.,.,.,.,
Cc1ccc2nc(NCC(=O)O)nc(-c3ccccc3)c2c1,-1,-25,30*,1,-1,54*,46*,
CC(C)(C)C(=O)OC12CCCN(C1)/C(=C/c1ccccc1)C2 (stereo not given),.,5,.,.,.,.,.,
CCOC(=O)C1=NOC(C(=O)NC2CCCC2)(C(=O)C2CC2)C1 (stereo not given),.,-4,.,.,.,.,.,
COc1ccc(OC)c(/C=C/C(=O)NCCc2nc3ccccc3[nH]2)c1,16,-60,50*,1,7,83*,53*,
CN(C)C1=NCC(CSC(=N)N)S1 (stereo not given),-1,-1,68*,6,0,200*,175*,
Cc1cccc2c1-c1sc(C(=O)Nc3ccccc3N3CCN(C)CC3)cc1CO2,15,-6,8,100,-9,.,.,
CN(C(=O)OC(C)(C)C)c1ccc(-c2nc3ccccc3s2)cc1,18,-16,45*,79,2,+,+,
Cc1cccc2cc(C#N)c(NCCCn3ccnc3)nc12,-3,-27,39*,92,-2,152*,139*,
Cc1nn(-c2ccccc2)c2sc(C(=O)NCCc3ccccc3)cc12,.,3,.,.,.,.,.,
SMILES,GDH-TPI counter-1,CCHF vOTU inh,FBA Mtb inh,Mtb betalactam,MazEF act,Mtb FBA confirm,GDH-TPI counter-2,others
CCOc1ccc(NC(=O)NNC(=O)c2ccc3ccccc3c2O)cc1,10,-9,40*,-14,6,28*,10,GDH-TPI dose=5.7*
CCCCN(CC)CCNC(=O)c1cc2c(=O)[nH]c3ccc(C)cc3c2s1,14,-73,36*,0,15,59*,46*,
N#C/C(=C\c1c(Oc2ccccc2Cl)nc2ccccn2c1=O)C(=O)NC1CCS(=O)(=O)C1 (stereo not given),3,-14,15,5,4,.,.,
O=C(NN=Cc1ccc(O)cc1O)c1ccccc1NS(=O)(=O)c1cccs1,6,13,41*,0,6,-3,-1,
COc1ccc(OC)c(CN2C(=O)CSCCC2(C)c2nnnn2C2CCCC2)c1 (stereo not given),.,0,.,.,.,.,.,
CC(=O)N1N=C(c2cccc(NS(C)(=O)=O)c2)CC1c1ccc2c(c1)OCO2 (stereo not given),4,4,-2,0,10,.,.,
CC1Cc2c([nH]c3ccccc23)C(=O)N1 (stereo not given),9,-13,32*,2,-5,+,148*,
CCn1cc(/C=C(\NC(=O)c2ccccc2Cl)C(=O)NCCN2CCOCC2)c2ccccc21,22,9,-5,-6,9,.,.,
COc1cccc(C2C(C#N)=C(C)NC3=C2C(=O)CC(C)(C)C3)c1 (stereo not given),7,-125,93*,1,6,+,183*,
COc1ccc(-c2cc(-c3nnc(SCC(=O)Nc4cccc(Cl)c4C)n3N)[nH]n2)cc1,.,14,.,.,.,.,.,
CN(Cc1ccco1)C(=O)CN1C(=O)C2(OCCCO2)c2ccccc21,.,-9,.,.,.,.,.,
O=C(C1CCCCC1)N1CCC(c2nc3ccccc3[nH]2)CC1,14,-13,2,-5,5,.,.,
CC(=O)Nc1ccc(-c2ccnc3c2CC(C)(C(=O)NCc2ccco2)O3)cc1 (stereo not given),7,-8,10,.,.,.,.,
Cc1nc(-c2ccccc2)ccc1C(=O)O,0,-5,1,-3,3,.,.,
CN(C)CCNC(=O)c1coc(=O)c(Br)c1,10,-39,66*,-6,-7,+,+,
CCOC(=O)c1c(NC(=S)Nc2ccccc2)sc2c1CCCCC2,14,.,3,3,-2,.,.,
CNc1cncc(-c2cccc(C(C)=O)c2)n1,18,11,0,.,.,.,.,
COC(=O)c1oc2nc(C)cc(C)c2c1N,16,-41,69*,2,2,47*,40*,
COc1ccc(OC)c(NC(=O)CCn2c(=S)[nH]c3ccccc3c2=O)c1,-2,-5,0,4,-11,.,.,
C(=C\c1ccco1)/c1nc2ccccc2[nH]1,28,-7,23,4,-6,.,.,
O=C(c1cc2c(=O)n3ccccc3nc2s1)N1CCN(Cc2ccccc2)CC1,3,-133,105*,1,-5,-3,-6,
Cc1cccn2c(=O)c(C=Nc3ccc(Cl)cc3)c(NCCO)nc12,7,-23,31*,-2,-1,66*,45*,
COc1ccc(Cn2cc(COC(=O)NCCc3c[nH]c4ccccc34)nn2)cc1,.,3,.,.,.,.,.,
N#Cc1ccc(S(=O)(=O)NC2CC2)cc1,5,-12,3,-7,-37,.,.,
